The nature of assay [1]: qHTS assay to identify small molecule antagonists of the thyroid receptor (TR) signaling pathway - cell viability counter screen (AID 743064). Also: nearly all actives have a fitted effect of over 50% in size. Also: potency is read from the fitted curve at half-maximal effect. In outline: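 GH3.TRE-Luc rat pituitary cells dosed after 4 hr plating, co-stimulated with T3 at 1 nM final, incubated 23.5 h at 37 C. Viability measured in the same wells by CellTiter-Fluor fluorescence after 30 min further at 37 C.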

The nature of assay [2]: qHTS assay to identify small molecule antagonists of the thyroid receptor (TR) signaling pathway (AID 743065). Also: nearly all actives have a fitted effect of over 55% in size. Also: potency is read from the fitted curve at half-maximal effect. In outline: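 GH3.TRE-Luc rat pituitary cells (two TREs driving luciferase) were dosed with compound, then stimulated with 1 nM T3 (final) for 23.5 h at 37 C. ONE-Glo luminescence was the read-out, with CellTiter-Fluor fluorescence as the cytotoxicity counter-screen.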

Assay [3] relates to thyroid hormone receptor (rat, GH3 cells). The experiment in a line: qHTS assay to identify small molecule agonists of the thyroid receptor (TR) signaling pathway (AID 743066; calls by dose curve).
In assay [4] the target is Estrogen receptor (Homo sapiens) (UniProt P03372). The experiment in a line: qHTS assay to identify small molecule antagonists of the estrogen receptor alpha (ER-alpha) signaling pathway (AID 743069; active = well fitted curve in the direction sought with a large enough effect in the signal ratio in the repeat runs, not every such curve was filed as active; the % refers to the signal ratio). In outline:
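Beta-lactamase FRET fluorescence is read after 2 hr at room temperature with LiveBLAzer B/G substrate. Before that, ER-alpha-bla HEK293 cells sit 4 hr after plating, then receive compound plus 17beta-estradiol and incubate 18 hr at 37C.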

Assay [5] in a line: qHTS assay to identify small molecule antagonists of the estrogen receptor alpha (ER-alpha) signaling pathway - cell viability counter screen (AID 743074; calls by dose curve;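 also: HEK293 cells carrying ER-alpha-UAS-bla reporter stimulated with 17beta-estradiol; nearly all actives have a fitted effect of over 45% in size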; also: potency is read from the fitted curve at half-maximal effect).
Assay [6] addresses Estrogen receptor (Homo sapiens) (UniProt P03372). The experiment in a line: qHTS assay to identify small molecule agonists of the estrogen receptor alpha (ER-alpha) signaling pathway (AID 743075; calls by dose curve;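 also: HEK293 GripTite cells with ER-alpha and UAS-driven beta-lactamase reporter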).
Assay [7] has the same target. As to the kind of experiment: qHTS assay to identify small molecule agonists of the estrogen receptor alpha (ER-alpha) signaling pathway using the BG1 cell line (AID 743079). Also: nearly all actives have a fitted effect of over 20% in size.
Assay [8] can be described thus: qHTS assay to identify small molecule antagonists of the estrogen receptor alpha (ER-alpha) signaling pathway using the BG1 cell line (AID 743080; calls by dose curve;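 also: BG1 cells stimulated with 17beta-estradiol alongside compound; series mostly up to about 70 µM; nearly all actives have a fitted effect of over 25% in size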). An outline of the steps: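 Luminescence from a 4×ERE-luciferase reporter in BG1-Luc-4E2 cells served as read-out. Cells, pre-cultured 5 days in stripped-serum phenol-red-free medium, were exposed to compound with 17beta-estradiol co-stimulation for 21.5 h at 37 C.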

A short description of assay [9]: qHTS assay to identify small molecule antagonists of the estrogen receptor alpha (ER-alpha) signaling pathway using the BG1 cell line - cell viability counter screen (AID 743081).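 Also: compound given together with 17beta-estradiol as the ER stimulus; nearly all actives have a fitted effect of over 45% in size.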 Also: potency is read from the fitted curve at half-maximal effect.
For assay [10], the target named is Aromatase (Homo sapiens) (UniProt P11511). As to the kind of experiment: qHTS assay to identify aromatase inhibitors (AID 743083). Also: nearly all actives have a fitted effect of over 55% in size. Also: potency is read from the fitted curve at half-maximal effect.
Chain of Aromatase (Homo sapiens) (P11511 whole entry, looked up): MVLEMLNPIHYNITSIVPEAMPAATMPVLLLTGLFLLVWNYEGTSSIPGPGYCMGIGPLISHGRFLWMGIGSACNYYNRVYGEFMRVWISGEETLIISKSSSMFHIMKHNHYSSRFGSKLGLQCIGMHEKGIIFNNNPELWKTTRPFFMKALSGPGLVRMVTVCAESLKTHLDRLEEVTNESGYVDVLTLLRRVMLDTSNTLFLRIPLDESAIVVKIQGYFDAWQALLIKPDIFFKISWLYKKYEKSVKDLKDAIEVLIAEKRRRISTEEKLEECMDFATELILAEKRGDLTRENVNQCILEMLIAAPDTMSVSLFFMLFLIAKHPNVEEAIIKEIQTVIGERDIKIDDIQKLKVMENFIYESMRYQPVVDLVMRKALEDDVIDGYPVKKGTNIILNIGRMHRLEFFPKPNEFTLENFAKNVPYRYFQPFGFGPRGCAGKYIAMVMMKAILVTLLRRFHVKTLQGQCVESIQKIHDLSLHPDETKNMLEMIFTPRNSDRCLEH
Assay [11] in a line: qHTS assay to identify aromatase inhibitors - cell viability counter screen (AID 743084).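 Also: cells stimulated with testosterone during compound exposure; nearly all actives have a fitted effect of over 55% in size.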 Also: potency is read from the fitted curve at half-maximal effect.
Assay [12] has as its target Aryl hydrocarbon receptor (Homo sapiens) (UniProt P35869). As to the kind of experiment: qHTS assay to identify small molecule that activate the aryl hydrocarbon receptor (AhR) signaling pathway (AID 743085). Also: nearly all actives have a fitted effect of over 15% in size. Also: potency is read from the fitted curve at half-maximal effect.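 As to activation: HG2L7.5c1 human HepG2 liver cells with stably integrated DRE-driven firefly reporter; series mostly up to about 70 µM.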 An outline of the steps: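 HepG2 cells stably carrying a 20-DRE firefly luciferase reporter (HG2L7.5c1) treated with compound for 24 hr at 37C. Luciferase read by ONE-Glo luminescence, with CellTiter-Fluor viability read first.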

Assay [13] is described as follows: qHTS assay to identify small molecule that activate the aryl hydrocarbon receptor (AhR) signaling pathway - cell viability counter screen (AID 743086). Also: nearly all actives have a fitted effect of over 45% in size. Also: potency is read from the fitted curve at half-maximal effect. An outline of the steps: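 HepG2-AhR-luc (HG2L7.5c1) cells, 4000/well, treated 24 h at 37 C with compound; viability measured as CellTiter-Fluor fluorescence after 30 min in the same wells as the luciferase read.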

Assay [14] deals with Peroxisome proliferator-activated receptor gamma (Homo sapiens) (UniProt P37231). As to the kind of experiment: qHTS assay to identify small molecule agonists of the peroxisome proliferator-activated receptor gamma (PPARg) signaling pathway (AID 743094; active = well fitted activation curve with a large enough effect in the signal ratio in the repeat runs, not every such curve was filed as active; the % refers to the signal ratio). In outline:
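HEK293H PPARg-bla cells, 5 h settle at 37C/5% CO2; compound (DMSO) 17 h, 37C; B/G FRET substrate 1 h RT; fluorescence intensity read-out. qHTS format.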

Assay [15] is described as follows: qHTS assay for small molecule agonists of the antioxidant response element (ARE) signaling pathway - cell viability counter screen (AID 743203; calls by dose curve; also: nearly all actives have a fitted effect of over 55% in size; also: potency is read from the fitted curve at half-maximal effect). In outline:
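Luminescence read-out (CellTiter-Glo, 30 min at room temperature) measured cell viability in the same wells as the ARE beta-lactamase reporter. HepG2 ARE-bla cells were treated with compounds for 16 hrs at 37C/5% CO2.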

Assay [16] in a line: qHTS assay for small molecule activators of the heat shock response signaling pathway - cell viability counter screen (AID 743209). Also: nearly all actives have a fitted effect of over 50% in size. An outline of the steps: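 HSE-bla HeLa; 1500 cells/well; overnight 37 C, 5% CO2; compound 5 h 37 C; LiveBLAzer B/G substrate 2.5 h RT; CellTiter-Glo 30 min RT; luminescence.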
Assay [17] can be described thus: qHTS assay for small molecule activators of the heat shock response signaling pathway (AID 743210; active = well fitted activation curve with a large enough effect in the signal ratio in the repeat runs, with a control signal flat, not every such curve was filed as active; the % refers to the signal ratio;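 also: HeLa cells with beta-lactamase reporter driven by heat shock elements; series mostly up to about 63 µM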). An outline of the steps:
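Beta-lactamase reporter read-out: FRET substrate fluorescence after 2.5 h at RT, following 5 h compound treatment at 37 C of HeLa cells carrying HSE-driven bla reporter; quantitative HTS format.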

Assay [18] in a line: qHTS assay to identify small molecule antagonists of the peroxisome proliferator-activated receptor gamma (PPARg) signaling pathway - cell viability counter screen (AID 743194). Also: nearly all actives have a fitted effect of over 55% in size. In outline:
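Cytotoxicity counter screen in PPARg-bla HEK293H cells, same wells as reporter assay. Compounds plus 50 nM rosiglitazone (final) for 17 h at 37 C, then viability read by CellTiter-Glo luminescence.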

The nature of assay [19]: qHTS assay for small molecule agonists of the antioxidant response element (ARE) signaling pathway (AID 743202; active = well fitted activation curve with a large enough effect in the signal ratio in the repeat runs, not every such curve was filed as active; the % refers to the signal ratio). An outline of the steps: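 HepG2 ARE-bla reporter line, 2,000 cells/well; 5 h preincubation 37 C/5% CO2; compound (DMSO) 16 h 37 C; B/G FRET substrate 2 h RT; fluorescence intensity.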

Molecules are shown by their SMILES. Records with an inconclusive call do not appear. Activity calls are given as the source filed them. Unless noted, calls follow the shape of the dose curve; as a rule, active = well fitted curve in the direction sought with a large enough effect in the repeat runs; inconclusive = weak or mixed curves; inactive = no such curve, though single readings can be large; an effect the other way counts as inactive or inconclusive.

Chain of Estrogen receptor (Homo sapiens) (P03372 whole entry, looked up): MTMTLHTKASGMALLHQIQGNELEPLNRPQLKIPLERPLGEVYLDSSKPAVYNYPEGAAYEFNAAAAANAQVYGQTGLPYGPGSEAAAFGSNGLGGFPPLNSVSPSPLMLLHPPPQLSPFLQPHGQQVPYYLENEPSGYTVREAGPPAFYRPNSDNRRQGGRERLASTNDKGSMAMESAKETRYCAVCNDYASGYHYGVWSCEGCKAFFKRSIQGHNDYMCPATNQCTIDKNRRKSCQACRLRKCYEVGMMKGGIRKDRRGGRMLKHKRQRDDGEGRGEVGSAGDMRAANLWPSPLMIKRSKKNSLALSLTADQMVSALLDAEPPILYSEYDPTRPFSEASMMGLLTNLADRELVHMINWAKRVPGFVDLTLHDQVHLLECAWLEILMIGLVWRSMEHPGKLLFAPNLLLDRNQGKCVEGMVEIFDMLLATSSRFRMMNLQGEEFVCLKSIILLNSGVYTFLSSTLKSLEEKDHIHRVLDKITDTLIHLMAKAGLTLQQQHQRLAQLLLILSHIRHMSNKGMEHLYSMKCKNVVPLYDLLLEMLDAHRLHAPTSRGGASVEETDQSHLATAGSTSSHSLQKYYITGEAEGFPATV
Chain of Aryl hydrocarbon receptor (Homo sapiens) (P35869 whole entry, looked up): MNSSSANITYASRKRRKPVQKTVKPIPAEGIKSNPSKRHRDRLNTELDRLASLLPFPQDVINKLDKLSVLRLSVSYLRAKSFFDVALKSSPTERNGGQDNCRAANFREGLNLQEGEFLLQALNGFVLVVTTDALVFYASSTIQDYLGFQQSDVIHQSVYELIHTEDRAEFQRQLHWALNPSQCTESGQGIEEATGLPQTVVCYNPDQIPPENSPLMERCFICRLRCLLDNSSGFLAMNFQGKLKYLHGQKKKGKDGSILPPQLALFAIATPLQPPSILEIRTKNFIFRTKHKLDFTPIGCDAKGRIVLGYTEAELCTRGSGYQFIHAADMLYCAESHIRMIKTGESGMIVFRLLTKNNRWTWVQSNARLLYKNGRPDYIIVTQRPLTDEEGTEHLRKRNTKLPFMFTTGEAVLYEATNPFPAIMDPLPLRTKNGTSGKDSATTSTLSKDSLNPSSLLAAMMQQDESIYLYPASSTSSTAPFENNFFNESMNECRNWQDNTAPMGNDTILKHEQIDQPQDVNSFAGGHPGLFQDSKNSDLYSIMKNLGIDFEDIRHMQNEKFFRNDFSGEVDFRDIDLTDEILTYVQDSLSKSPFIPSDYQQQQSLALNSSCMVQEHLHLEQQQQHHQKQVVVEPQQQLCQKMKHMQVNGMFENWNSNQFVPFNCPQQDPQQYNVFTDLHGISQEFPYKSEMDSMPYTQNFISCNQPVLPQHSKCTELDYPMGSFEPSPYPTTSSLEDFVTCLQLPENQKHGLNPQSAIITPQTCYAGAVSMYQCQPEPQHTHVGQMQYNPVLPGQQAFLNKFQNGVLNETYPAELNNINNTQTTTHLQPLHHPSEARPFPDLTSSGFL
Chain of Peroxisome proliferator-activated receptor gamma (Homo sapiens) (P37231 whole entry, looked up): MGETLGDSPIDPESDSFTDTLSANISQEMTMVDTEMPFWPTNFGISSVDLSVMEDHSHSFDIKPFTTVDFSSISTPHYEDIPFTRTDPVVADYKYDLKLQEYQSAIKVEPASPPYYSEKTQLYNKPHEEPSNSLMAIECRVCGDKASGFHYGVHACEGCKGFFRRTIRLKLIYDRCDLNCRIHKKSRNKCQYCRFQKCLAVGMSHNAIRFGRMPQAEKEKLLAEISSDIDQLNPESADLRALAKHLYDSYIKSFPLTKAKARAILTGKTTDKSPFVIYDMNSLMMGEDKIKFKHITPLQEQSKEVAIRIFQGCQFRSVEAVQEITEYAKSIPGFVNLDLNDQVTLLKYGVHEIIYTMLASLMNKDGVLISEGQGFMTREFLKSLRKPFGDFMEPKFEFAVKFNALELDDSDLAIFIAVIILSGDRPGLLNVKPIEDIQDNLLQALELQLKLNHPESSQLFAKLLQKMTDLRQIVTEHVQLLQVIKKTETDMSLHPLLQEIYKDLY

Turning to `O=C(C(=O)c1ccco1)c1ccco1`, the Potency result in assay [1], in assay [2], in assay [3], in [4], in assay [5] and in assay [6] was “inactive” throughout. The Potency result in assay [7], in assay [8], in assay [9], in assay [10], in [11] and in [12] was “inactive” throughout. For the same molecule, the Potency entry in [13], in assay [15], in assay [16] and in assay [17] was “inactive” each time. In assay [14], the molecule was classed as inactive.

Turning to `C=C(C)C(=O)OCCC(F)(F)C(F)(F)C(F)(F)C(F)(F)C(F)(F)C(F)(F)F`, the Potency result in assay [1], in assay [2], in [3], in assay [4], in [5] and in assay [6] was “inactive” throughout. The Potency entry in assay [7], in assay [9], in [10], in assay [11], in assay [12] and in [13] was “inactive” throughout. The Potency entry in assay [18], in assay [19], in [15], in [16] and in assay [17] was “inactive” throughout. The molecule was called inactive in [14].

Take `CC(=O)Oc1cccc(O)c1`: the Potency entry in assay [1], in [2], in [3], in assay [4], in [5] and in assay [6] was “inactive” in each case. The Potency entry in [7], in assay [9], in assay [10], in assay [11], in assay [12] and in [13] was “inactive” throughout. The Potency entry in [18], in [15] and in [16] was “inactive” each time. The molecule was called inactive in assay [14].

As for `CCN(Cc1cccc(S(=O)(=O)O)c1)c1ccc(C(=C2C=CC(=[N+](CC)Cc3cccc(S(=O)(=O)O)c3)C=C2)c2ccccc2S(=O)(=O)[O-])cc1`, the Potency in [1] is 34.5 µM (active); in [2], 15.4 µM (active); in [9], 38.7 µM (active); in assay [10] it was 17.3 µM (active); in [11], 13.7 µM (active); in [13], 27.4 µM (active). For the same molecule, the Potency result in assay [3], in assay [4], in assay [6], in assay [12], in assay [18] and in [19] was “inactive” each time. Further, in assay [17], the Potency entry is “inactive”.

Take `CCSC(=O)N(CC)CC`: the Potency entry in assay [1], in assay [2], in assay [3], in assay [4], in [5] and in [6] was “inactive” throughout. Further, the Potency entry in assay [7], in [9], in [10], in [11], in assay [12] and in assay [13] was “inactive” in each case. Besides, the Potency entry in assay [18], in assay [15], in assay [16] and in assay [17] was “inactive” in each case. Besides, the molecule was classed as inactive in [14].

Take `Cc1cc([N+](=O)[O-])ccc1N`: the Potency entry in [1], in [2], in [3], in assay [4], in [6] and in [8] was “inactive” throughout. Further, the Potency entry in assay [9], in assay [18], in assay [19], in [15] and in assay [16] was “inactive” each time. For the same molecule, in [11], the Potency was 53.8 µM (active).

On to `COc1cc(NCc2ccc3nc(N)nc(N)c3c2C)cc(OC)c1OC`, for which the Potency was 8.41 µM (active) in [1]; 0.668 µM (active) in assay [2]; 213 nM (active) in assay [5]; 29.8 µM (active) in assay [12]; 29.8 µM (active) in assay [13]; 37.6 nM (active) in [15]. Besides, the Potency result in [3], in [4], in assay [6], in assay [7], in assay [16] and in [17] was “inactive” each time.

As for `O=C1NC(=O)c2cccc3cccc1c23`, the Potency result in assay [1], in assay [2], in assay [3], in assay [5], in assay [6] and in assay [7] was “inactive” throughout. For the same molecule, the Potency result in [8], in [9], in assay [10], in assay [11], in [13] and in [18] was “inactive” in each case. Moreover, the Potency result in [15], in assay [16] and in [17] was “inactive” throughout. For the same molecule, the Potency in assay [12] was 21.7 µM (active). Besides, in assay [14], the molecule was classed as inactive.

Regarding `CC(C)c1ccc(C(=O)N=C(N)N)cc1S(C)(=O)=O`, the Potency result in [1], in [2], in assay [3], in assay [4], in assay [5] and in assay [6] was “inactive” each time. Moreover, the Potency result in assay [8], in assay [9], in assay [10], in [11], in [12] and in [13] was “inactive” in each case. Also, the Potency entry in assay [18], in [15], in assay [16] and in assay [17] was “inactive” each time. Also, the outcome in assay [14] was inactive.

The values are drawn from PubChem BioAssay (Tox21).
